Experimental findings from PubChem BioAssay (EPA / NIEHS) are described below.

Where “and” joins values, the source holds several entries; their conditions need not be identical. Identical values can stand only once. Records with an inconclusive call do not appear. Where a structure was tested more than once in an assay, its records may differ in their call. Calls of active or inactive are those of the source. How the source made its calls, unless noted: active means hit-call score of the fitted dose curve at least 0.9, where 1 is the maximum; inconclusive means response in the unintended direction; inactive means score below 0.9.

Experiment [1] in a line: Tanguay_ZF_120hpf_PFIN_legacy: (Legacy) Oregon State University Tanguay Lab 120 Hour Post-fertilization zebrafish Assay for Pectoral Fin Malformation (AID 2283648).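 Further: each larva judged yes or no for fin defect by brightfield with dead larvae skipped.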 In short, it runs like this:
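Tropical 5D wild-type embryos, dechorionated with pronase at 4 hpf, were placed singly in wells at 6 hpf and statically exposed until 120 hpf at 28C, sealed and dark, with 0.64% (vol/vol) final DMSO; pectoral fin malformation scored present/absent.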

The nature of experiment [2]: Tanguay_ZF_120hpf_CFIN_legacy: (Legacy) Oregon State University Tanguay Lab 120 Hour Post-fertilization zebrafish Assay for Caudal Fin Malformation (AID 2283649). The method, boiled down: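 Dechorionated Tropical 5D wild-type embryos, one per well from 6 hpf, static exposure to 120 hpf at 28C in 0.64% DMSO. Caudal fin malformation scored by brightfield as present/absent; not scored in dead embryos.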

Experiment [3] can be described thus: Tanguay_ZF_120hpf_PIG_legacy: (Legacy) Oregon State University Tanguay Lab 120 Hour Post-fertilization zebrafish Assay for Pigmentation Malformation (AID 2283650). The method, boiled down:
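Tropical 5D wild-type zebrafish embryos, dechorionated with pronase at 4 hpf, were exposed singly from 6 hpf to 120 hpf statically at 28C in sealed, dark plates with 0.64% DMSO; pigmentation scored present/absent by brightfield microscopy, fitted against DMSO.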

Experiment [4] in a line: Tanguay_ZF_120hpf_CIRC_legacy: (Legacy) Oregon State University Tanguay Lab 120 Hour Post-fertilization zebrafish Assay for Circulatory Malformation (AID 2283651). The method, boiled down: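 Dechorionated wild-type 5D zebrafish embryos, one per well, statically exposed from 6 to 120 hpf at 28C with 0.64% DMSO; circulatory malformation scored present/absent by brightfield microscopy at 120 hpf, dead embryos excluded.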

Experiment [5] in a line: Tanguay_ZF_120hpf_TRUN_legacy: (Legacy) Oregon State University Tanguay Lab 120 Hour Post-fertilization zebrafish Assay for Truncated Body (AID 2283655). The method, boiled down:
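Dechorionated Tropical 5D wild-type embryos placed singly from 6 hpf and statically exposed to 120 hpf at 28C, final DMSO 0.64%. Truncated body scored as present/absent by brightfield; not scored in dead embryos.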

Experiment [6] can be described thus: Tanguay_ZF_120hpf_NC_legacy: (Legacy) Oregon State University Tanguay Lab 120 Hour Post-fertilization zebrafish Assay for Notochord and Tail Malformation (AID 2283656). The method, boiled down: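 Dechorionated Tropical 5D wild-type zebrafish embryos, one per well from 6 hpf, statically exposed to 120 hpf at 28C in 0.64% DMSO final. Notochord distortion scored present/absent by brightfield; dead embryos excluded.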

Read-out in experiment [7]: solute carrier (SLC10A1), SLC10A1 (gene 6554)
The experiment in a line: LTEA_HepaRG_SLC10A1: Life Technologies and Expression Analysis (LTEA) Assay for solute carrier (SLC10A1) using HepaRG (AID 2283657; active means hit-call score of the fitted dose curve at least 0.9, where 1 is the maximum; inactive means score below 0.9). Particulars: mRNA level, 48 h; actives raise or lower the signal. In short, it runs like this:
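Differentiated HepaRG cells were plated 48 h, then exposed in serum-free induction medium for 48 h to 8 concentrations (top 100 uM, half-log steps, 0.5% DMSO). SLC10A1 mRNA was quantified by qRT-PCR normalized to ACTB, GAPDH, POLR2A; bidirectional fit versus DMSO.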

Read-out in experiment [8]: matrix metalloproteinase-1 (MMP1), MMP1 (gene 4312)
Briefly: LTEA_HepaRG_MMP1: Life Technologies and Expression Analysis (LTEA) Assay for matrix metalloproteinase-1 (MMP1) using HepaRG (AID 2283658; active means hit-call score of the fitted dose curve at least 0.9, where 1 is the maximum; inactive means score below 0.9). Particulars: mRNA level, 48 h; actives raise or lower the signal. The method, boiled down: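 Differentiated human HepaRG cells, 48 h post-plating in serum-free induction medium, were exposed 48 h to eight half-log concentrations topping at 100 uM in 0.5% DMSO, duplicate. MMP1 mRNA measured by Fluidigm TaqMan qRT-PCR, normalized to ACTB, GAPDH, POLR2A; bidirectional fits versus DMSO.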

Read-out in experiment [9]: ABC Transporter (ABCB1), ABCB1 (gene 5243)
The experiment in a line: CLD_ABCB1_6hr: CellzDirect (CLD) Gene Expression Assay for ABC Transporter (ABCB1) at 6 hours (AID 2283659).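 Further: hits raise ABCB1 transcript above the DMSO vehicle baseline.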 In short, it runs like this: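 Primary human hepatocytes (two donor preparations) dosed daily for two days with chemicals at multiple concentrations, 0.2% DMSO vehicle; harvested 6 h post-dose. ABCB1 mRNA induction quantified by qNPA chemiluminescence; gain-of-signal fitted versus DMSO.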

For experiment [10], the system named is Thyroperoxidase (TPO), gene 54314. The experiment in a line: CCTE_Simmons_AUR_rTPO: CCTE's Amplex UltraRed Assay for Thyroperoxidase (TPO) Inhibition, Simmons Lab (AID 2283662).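 On AC50: potency for loss of signal meaning inhibition of peroxidase activity.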 The method, boiled down:
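Rat thyroid microsomal TPO + 25 uM AUR in 200 mM K phosphate; cpd 5 nM–87.5 uM [final], 8 conc, 0.5% DMSO; 300 uM H2O2 starts rxn; 37C dark 30 min; endpoint FI 544/590 nm; n=3.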

The nature of experiment [11]: CCTE_Simmons_CellTiterGLO_HEK293T: Viability Assessment in CCTE's Assays for Thyroperoxidase (TPO) Inhibition, Simmons Lab (AID 2283665).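 Further: cells exposed to compound for 24 h before readout; actives reduce ATP signal below DMSO vehicle meaning cytotoxicity.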 In short, it runs like this:
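HEK293T cells in DMEM with 1% FBS, dosed 24 h at 37C with 8 concentrations, 5 nM–87.5 uM final, 0.5% DMSO. ATP measured by CellTiter Glo luminescence; loss of signal vs DMSO, three biological replicates.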
Background: In ATP-based viability assays light output follows the ATP content of the culture.

Experiment [12] can be described thus: Tanguay_ZF_120hpf_TR_legacy: (Legacy) Oregon State University Tanguay Lab 120 Hour Post-fertilization zebrafish Assay for Touch Response (AID 2283667). The method, boiled down: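 Tropical 5D wild-type zebrafish embryos were exposed statically in sealed, foil-covered plates at 28C until 120 hpf, with 0.64% (vol/vol) final DMSO. Touch response was scored as present or absent; embryos that died were not scored.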

Read-out in experiment [13]: sulfotransferase (SULT2A), SULT2A1 (gene 6822)
Briefly: CLD_SULT2A_6hr: CellzDirect (CLD) Gene Expression Assay for sulfotransferase (SULT2A) at 6 hours (AID 2283669).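 Further: hits raise transcript level above the DMSO vehicle baseline.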 The method, boiled down: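 Primary human hepatocytes from two donor preparations were dosed daily with chemicals or 0.2% DMSO and harvested at 6 h. Transcript induction read by qNPA chemiluminescence, fitted for gain of signal relative to DMSO; morphology-based cytotoxicity annotated.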

Read-out in experiment [14]: Cytochrome P450 (CYP24A1_1), CYP24A1 (gene 1591)
The experiment in a line: LTEA_HepaRG_CYP24A1_1: Life Technologies and Expression Analysis (LTEA) Assay for Cytochrome P450 (CYP24A1_1) using HepaRG (AID 2283671; active means hit-call score of the fitted dose curve at least 0.9, where 1 is the maximum; inactive means score below 0.9). Particulars: mRNA level, 48 h; actives raise or lower the signal. In short, it runs like this:
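HepaRG, 48 h exposure, 8-pt half-log series from 100 uM in 0.5% DMSO, duplicates. Readout: TaqMan qRT-PCR of CYP24A1 mRNA, housekeeping-normalized (ACTB/GAPDH/POLR2A). Bidirectional curve fit vs DMSO baseline.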

Read-out in experiment [15]: glucuronosyltransferase (UGT1A1), UGT1A1 (gene 54658)
Briefly: CLD_UGT1A1_6hr: CellzDirect (CLD) Gene Expression Assay for glucuronosyltransferase (UGT1A1) at 6 hours (AID 2283672). The method, boiled down: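 Primary human hepatocytes from two donor preparations, dosed with fresh solutions in 0.2% DMSO, harvested at 6 h. UGT1A1 mRNA measured by qNPA chemiluminescence; induction fitted upward versus DMSO.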

Read-out in experiment [16]: xenobiotic metabolism (CYP1A1), CYP1A1 (gene 1543)
The experiment in a line: CLD_CYP1A1_24hr: CellzDirect (CLD) Gene Expression Assay for xenobiotic metabolism (CYP1A1) at 24 hours (AID 2283673). The method, boiled down: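 Primary human hepatocytes dosed daily with fresh solutions in 0.2% DMSO vehicle. mRNA measured at 24 h by quantitative nuclease protection assay with chemiluminescence; gain-of-signal fit versus DMSO, with morphology-based cytotoxicity flags.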

Experiment [17] can be described thus: CLD_ACTIN_24hr: CellzDirect (CLD) Gene Expression Assay for Baseline Control (Actin) at 24 hours (AID 2283670). In short, it runs like this: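 Primary human hepatocytes dosed over multiple concentrations with 0.2% DMSO vehicle; actin mRNA measured at 24 h by qNPA chemiluminescence. Background control endpoint, fitted as gain of signal versus DMSO.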
Read-out in experiment [18]: xenobiotic metabolism (CYP1A1), CYP1A1 (gene 1543)
Briefly: CLD_CYP1A1_6hr: CellzDirect (CLD) Gene Expression Assay for xenobiotic metabolism (CYP1A1) at 6 hours (AID 2283661). The method, boiled down:
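Primary human hepatocytes from two donors, compound versus 0.2% DMSO vehicle. CYP1A1 mRNA measured 6 h after dosing by quantitative nuclease protection assay with chemiluminescent read-out; induction fitted relative to DMSO, cytotoxicity flagged by microscopy.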

For orientation: AC50 means the concentration giving half of the maximal activity seen. As for `CCCN(CCOc1c(Cl)cc(Cl)cc1Cl)C(=O)n1ccnc1`, the call in experiment [1], in experiment [2], in experiment [3], in [4], in experiment [5] and in experiment [6] was inactive. Besides, the molecule was called inactive in experiment [9], in experiment [10], in experiment [12], in experiment [13], in experiment [14] and in experiment [15]. In addition, the AC50 in [7] was 35.9 µM (active); in [8] it was 69.2 µM (active); in [11] it was 89.5 µM (active); in experiment [16], 1.89 µM (active).

Consider `O=[N+]([O-])/N=C1\NCCN1Cc1ccc(Cl)nc1`, for which the call in experiment [1], in [2], in experiment [3], in experiment [4], in experiment [5] and in experiment [6] was inactive. In addition, the molecule was called inactive in experiment [9], in experiment [12], in experiment [13], in experiment [17] and in [15].

With `CC(C)(C)C(O)C(Oc1ccc(Cl)cc1)n1cncn1` (stereo not drawn), the AC50 in experiment [1] is 47.2 µM (active) and 33.2 µM (active) and 39.7 µM (active); in [2] it was 40.7 µM (active); in experiment [3] it was 44.2 µM (active) and 47.8 µM (active); in [4], 40.6 µM (active); in experiment [5], 32.2 µM (active) and 47.2 µM (active); in experiment [12] it was 41.5 µM (active) and 65.4 µM (active). Also, the call in experiment [2], in experiment [3], in experiment [4], in [5], in experiment [6] and in experiment [9] was inactive. The call in [12], in experiment [13] and in [15] was inactive.

Regarding `O=C(NC(=O)c1c(F)cccc1F)Nc1ccc(OC(F)(F)C(F)OC(F)(F)F)c(Cl)c1` (stereo not drawn), the molecule was classed as inactive in experiment [1], in [2], in experiment [3], in experiment [4], in experiment [5] and in experiment [6]. Besides, the result in experiment [9], in experiment [12], in experiment [13], in experiment [17] and in [15] was inactive.

`O=[N+]([O-])c1c(Cl)c(Cl)c(Cl)c(Cl)c1Cl`: the call in experiment [1], in [2], in experiment [3], in experiment [4], in [5] and in experiment [6] was inactive. The molecule was called inactive in [9], in experiment [12], in experiment [17] and in [15].

In the case of `O=S1OCC2C(CO1)C1(Cl)C(Cl)=C(Cl)C2(Cl)C1(Cl)Cl` (stereo not drawn), the result in [1], in [2], in experiment [3], in experiment [4], in [5] and in experiment [9] was inactive. For the same molecule, the result in [12], in experiment [13], in experiment [17], in experiment [15] and in [16] was inactive.

In the case of `CC1(c2ccc(Oc3ccccc3)cc2)OC(=O)N(Nc2ccccc2)C1=O` (stereo not drawn), the outcome in experiment [1], in experiment [2], in experiment [3], in [4], in experiment [5] and in experiment [6] was inactive. Also, the call in experiment [12], in experiment [13] and in experiment [17] was inactive. For the same molecule, the AC50 in experiment [10] was 2.45 µM (active); in [11], 20.2 µM (active).

For the molecule `CNC(=O)Oc1ccccc1OC(C)C`, the molecule was called inactive in [1], in experiment [2], in [3], in experiment [4], in experiment [5] and in experiment [6]. For the same molecule, the call in experiment [9], in [18], in experiment [12], in experiment [13], in experiment [17] and in experiment [15] was inactive.

On to `O=C(O)COc1ccc(Cl)cc1Cl`, for which the molecule was classed as inactive in [1], in [2], in experiment [3], in experiment [4], in experiment [5] and in experiment [6]. Moreover, the molecule was classed as inactive in [9], in [12], in [17] and in experiment [15].

On to `N#Cc1c(Cl)c(Cl)c(Cl)c(C#N)c1Cl`, for which the outcome in [1], in [2], in [3], in experiment [4], in experiment [6] and in experiment [14] was inactive. Besides, the AC50 in [5] is 47.8 µM (active); in [7] it was 27.8 µM (active); in [8], 13.3 µM (active); in [13] it was 33.5 µM (active).

`O=S(=O)(O)C(F)(F)C(F)(F)C(F)(F)C(F)(F)C(F)(F)C(F)(F)C(F)(F)C(F)(F)F`: the AC50 was 36 µM (active) in experiment [1]; 12.2 µM (active) in experiment [2]; 46.6 µM (active) in [3]; 42.5 µM (active) in [4]; 10.6 µM (active) and 21.2 µM (active) in experiment [5]; 64.1 µM (active) and 57.1 µM (active) in experiment [11]. Also, the AC50 in experiment [12] was 9.61 µM (active) and 16.3 µM (active) and 13.3 µM (active). Besides, the result in experiment [1], in [2], in [3], in experiment [4], in experiment [5] and in [6] was inactive. Further, the molecule was called inactive in experiment [10], in experiment [13] and in experiment [15].
